Laboratory results reported in PubChem BioAssay (NCATS).
Unmarked numbers belong to inactive results. Calls follow the shape of the dose curve; as a rule, active = well fitted curve in the direction sought with a large enough effect; inconclusive = small, poorly fitted or top-dose-only effect, or another doubt; inactive = no such curve, though single readings can be large; an effect the other way counts as inactive or inconclusive. Records with an inconclusive call do not appear.

assay: qHTS of Nrf2 Activators: LOPAC Validation (AID 624149); details: Nrf2/ARE reporter cell assay; series mostly up to 46.1 µM; activation: at the top concentration; also: 0% is about no effect
Procedure, shortened: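 Following overnight seeding in 5% FBS OPTI-MEM, AREc32_Fluc cells receive compounds for a 24 hr incubation at 37 deg C with 5% CO2. Steady-Glo is added, and after 30 min at RT luminescence is recorded.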

Row | Compound | activation
1 | COc1cc2ncnc(Nc3cccc(Cl)c3)c2cc1OC | -1.23%
2 | CC(C)NCC(O)c1ccc(NS(C)(=O)=O)cc1 (stereo not drawn) | -2.53%
3 | CCN1CCCC1CNC(=O)c1cc(S(N)(=O)=O)ccc1OC (stereo not drawn) | -0.283%
4 | Nc1nc(N)c2nc(CNc3ccc(C(=O)NC(CCC(=O)O)C(=O)O)cc3)cnc2n1 (stereo not drawn) | -2.24%

assay: HTS Assay for Allosteric Antagonists of the Human D2 Dopamine Receptor: Hit Validation in HTRF (AID 624455); details: Cells stably expressing D1 dopamine receptor, inhibition mode; series mostly up to 46.1 µM; activity, negative = inhibition: at the top concentration;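 also: stable D1 dopamine receptor cell line scored for blocking the D1 response; % is scaled to controls: 0 for no effect and ±100 for the full control effect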
Procedure, shortened: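 Validation of hits used D1 receptor stably expressed in cells with HTRF detection of response inhibition; origin screen measured calcium flux following EC80 dopamine in a force-coupled, inducible Hek293 Trex D2 cell line.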

Row | Compound | activity, negative = inhibition
5 | COc1cc2ncnc(Nc3cccc(Cl)c3)c2cc1OC | 1.4%
6 | CC(C)NCC(O)c1ccc(NS(C)(=O)=O)cc1 (stereo not drawn) | -4.05%
7 | CCN1CCCC1CNC(=O)c1cc(S(N)(=O)=O)ccc1OC (stereo not drawn) | 9.55%
8 | Nc1nc(N)c2nc(CNc3ccc(C(=O)NC(CCC(=O)O)C(=O)O)cc3)cnc2n1 (stereo not drawn) | -11.1%
